Our source for the outcome and AC50 values is PubChem BioAssay (EPA / NIEHS).

Records with an inconclusive call do not appear. Active and inactive are the calls of the source. Rule for the calls, unless noted: active = hit-call score of the fitted dose curve at least 0.9, where 1 is the maximum; inactive = score below 0.9.

The nature of experiment [1]: ATG_TCF_b_cat_CIS: Attagene CIS-FACTORIAL HepG2 Assay for human T-Cell-Factor with beta-catenin (TCF/b-cat) (AID 2282965). The settings on record: HepG2 TCF/beta-catenin cis-reporter transcription, actives raise or lower the signal. An outline of the steps:
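Endogenous TCF/LEF activity read as reporter transcript level via RT-PCR and capillary electrophoresis fluorescence in transfected HepG2, 24 h exposure; gain or loss of signal fitted against DMSO controls.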

A short description of experiment [2]: ATG_TAL_CIS: Attagene CIS-FACTORIAL HepG2 Assay for human TAL Basal Promoter (AID 2282966).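 Note: background control endpoint measuring basal TAL promoter reporter mRNA not a specific factor.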 The settings on record: HepG2 Attagene cis-factorial TAL promoter reporter; actives raise or lower the signal. An outline of the steps:
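Fluorescence of labelled reporter cDNA fragments, resolved by capillary electrophoresis, gave the readout. Human HepG2 liver cells carried transiently transfected cis-element reporter units and were treated for 24 hours; activity was fitted bidirectionally against DMSO.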

Experiment [3] is described as follows: ATG_TGFb_CIS: Attagene CIS-FACTORIAL HepG2 Assay for human Transforming Growth Factor (TGF) (AID 2282967). The settings on record: HepG2 Attagene CIS TGFb reporter, mRNA transcription; actives raise or lower the signal. The essentials:
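HepG2 cells transiently transfected with cis-promoter-driven multiplexed reporter units; 24 h compound exposure. Reporter mRNA measured by RT-PCR, 6-FAM labeling, HpaI digestion and capillary electrophoresis; bidirectional fit versus DMSO baseline.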

Experiment [4] is described as follows: ATG_VDRE_CIS: Attagene CIS-FACTORIAL HepG2 Assay for human Vitamin D Receptor Element (VDRE) (AID 2282968). The settings on record: HepG2 VDRE cis-reporter transcription, actives raise or lower the signal. An outline of the steps: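 In transiently transfected HepG2 liver cells, gain or loss of reporter mRNA after 24 h exposure is scored relative to DMSO, using fluorescence detection by capillary electrophoresis of RT-PCR products.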

Experiment [5] deals with Nuclear receptor subfamily 1 group I member 3 (Homo sapiens) (UniProt Q14994). The experiment can be described thus: ATG_CAR_TRANS: Attagene TRANS-FACTORIAL HepG2 Assay for human Constitutive Androstane Receptor (CAR) (AID 2282969; active = hit-call score of the fitted dose curve at least 0.9, where 1 is the maximum;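 note: activators raise reporter mRNA above DMSO so AC50 marks induction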). The settings on record: HepG2 Attagene TRANS-FACTORIAL CAR reporter. The essentials:
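Readout is reporter mRNA induction, quantified by fluorescent primer extension and capillary electrophoresis after RT-PCR. Cells were HepG2 transiently carrying chimeric NR-Gal4 constructs with GAL4-UAS reporters, treated for 24 h; activity scored upward from DMSO.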

In experiment [6] the target is Estrogen receptor (Homo sapiens) (UniProt P03372). As to the kind of experiment: ATG_ERa_TRANS: Attagene TRANS-FACTORIAL HepG2 Assay for human Estrogen Receptor alpha (ERa) (AID 2282970; active = hit-call score of the fitted dose curve at least 0.9, where 1 is the maximum). The settings on record: HepG2 Attagene TRANS ERa GAL4 reporter, mRNA. The essentials:
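Human liver HepG2, transient transfection of multiple GAL4-UAS reporter units; TRANS format (exogenous NR-Gal4 chimera). 24 h dosing. Readout: reporter mRNA, RT-PCR, 6-FAM primer extension, HpaI digest, capillary electrophoresis. Positive direction vs DMSO.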

The target of experiment [7] is X-box-binding protein 1 (Homo sapiens) (UniProt P17861). The experiment can be described thus: ATG_Xbp1_CIS: Attagene CIS-FACTORIAL HepG2 Assay for human X-box Binding Protein 1 (XBP1) (AID 2282972). The settings on record: HepG2 XBP1 cis-element reporter, Attagene multiplex; actives raise or lower the signal. The essentials:
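HepG2 cells transiently transfected with cis-regulated multiple reporter transcription units; endogenous transcription factor activity measured 24 hours after chemical dosing. Reporter mRNA quantified by RT-PCR, 6-FAM primer extension, HpaI digestion and capillary electrophoresis; bidirectional fitting versus DMSO.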

Experiment [8] in a line: ATG_M_19_TRANS: Attagene TRANS-FACTORIAL HepG2 Assay for M19 Transcription Factor (Internal Marker) (AID 2282974; active = hit-call score of the fitted dose curve at least 0.9, where 1 is the maximum). The settings on record: HepG2 Attagene TRANS-FACTORIAL M19 internal marker reporter. An outline of the steps:
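HepG2 transiently transfected with GAL4-UAS multiplex reporter constructs, exposed 24 h; reporter RNA quantified by RT-PCR, 6-FAM labeling, HpaI digestion and capillary electrophoresis; internal background marker fitted upward versus DMSO.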

The nature of experiment [9]: ATG_GAL4_TRANS: Attagene TRANS-FACTORIAL HepG2 Assay for GAL4 (Internal Marker) (AID 2282976; active = hit-call score of the fitted dose curve at least 0.9, where 1 is the maximum). The settings on record: HepG2 Attagene TRANS GAL4 internal marker reporter. An outline of the steps: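 First, HepG2 cells were transfected with reporter units under GAL4-UAS control. Next, they were treated with chemical for 24 h. Finally, RNA was reverse-transcribed, PCR-amplified, FAM-labelled and resolved by capillary electrophoresis, with induction scored against DMSO.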

The target in experiment [10] is Steroid hormone receptor ERR1 (Homo sapiens) (UniProt P11474). As to the kind of experiment: ATG_ERRa_TRANS: Attagene TRANS-FACTORIAL HepG2 Assay for human Estrogen-Related Receptor alpha (ERRa) (AID 2282971; active = hit-call score of the fitted dose curve at least 0.9, where 1 is the maximum). The settings on record: HepG2 Attagene TRANS reporter, ERRa transactivation. The essentials:
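Reporter transcript induction was quantified by RT-PCR and capillary electrophoresis of FAM-labelled, HpaI-cut products after 24 h treatment of HepG2 cells carrying transiently transfected GAL4-UAS reporter units and an exogenous ERRa-Gal4 fusion; activity scored as increase over DMSO.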

Sequence of Nuclear receptor subfamily 1 group I member 3 (Homo sapiens) (Q14994 whole entry, looked up, the tested form may be a part): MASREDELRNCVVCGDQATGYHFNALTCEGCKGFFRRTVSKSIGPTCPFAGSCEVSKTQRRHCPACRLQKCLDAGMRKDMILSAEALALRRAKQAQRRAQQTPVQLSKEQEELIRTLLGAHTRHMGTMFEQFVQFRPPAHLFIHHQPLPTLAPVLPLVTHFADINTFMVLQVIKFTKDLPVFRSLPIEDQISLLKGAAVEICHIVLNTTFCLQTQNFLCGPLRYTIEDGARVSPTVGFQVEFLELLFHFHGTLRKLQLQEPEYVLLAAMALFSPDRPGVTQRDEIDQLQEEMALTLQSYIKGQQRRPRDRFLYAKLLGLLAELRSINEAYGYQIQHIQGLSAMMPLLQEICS
Sequence of X-box-binding protein 1 (Homo sapiens) (P17861 whole entry, looked up): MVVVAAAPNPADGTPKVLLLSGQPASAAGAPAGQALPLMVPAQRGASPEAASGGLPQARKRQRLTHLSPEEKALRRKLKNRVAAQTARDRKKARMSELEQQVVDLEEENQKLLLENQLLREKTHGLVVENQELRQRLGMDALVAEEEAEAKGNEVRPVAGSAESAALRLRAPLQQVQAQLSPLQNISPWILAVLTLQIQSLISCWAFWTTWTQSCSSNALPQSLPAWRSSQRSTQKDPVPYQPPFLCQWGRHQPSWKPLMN
Sequence of Estrogen receptor (Homo sapiens) (P03372 whole entry, looked up, the tested form may be a part): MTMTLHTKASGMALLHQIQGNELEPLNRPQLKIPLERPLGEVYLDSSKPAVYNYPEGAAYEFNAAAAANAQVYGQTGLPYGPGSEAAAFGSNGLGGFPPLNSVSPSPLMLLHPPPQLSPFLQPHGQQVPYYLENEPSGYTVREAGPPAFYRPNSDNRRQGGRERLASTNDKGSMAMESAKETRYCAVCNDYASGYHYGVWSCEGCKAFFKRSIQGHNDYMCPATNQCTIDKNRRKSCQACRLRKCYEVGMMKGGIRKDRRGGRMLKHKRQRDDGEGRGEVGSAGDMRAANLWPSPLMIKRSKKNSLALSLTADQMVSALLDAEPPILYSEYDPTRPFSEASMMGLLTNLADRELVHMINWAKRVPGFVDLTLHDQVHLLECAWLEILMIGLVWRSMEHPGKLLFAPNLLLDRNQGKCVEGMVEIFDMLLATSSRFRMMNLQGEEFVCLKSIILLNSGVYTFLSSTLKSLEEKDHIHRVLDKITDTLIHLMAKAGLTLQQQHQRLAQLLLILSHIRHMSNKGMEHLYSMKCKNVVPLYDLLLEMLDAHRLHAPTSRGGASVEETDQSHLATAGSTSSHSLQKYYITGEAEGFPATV
Sequence of Steroid hormone receptor ERR1 (Homo sapiens) (P11474 whole entry, looked up, the tested form may be a part): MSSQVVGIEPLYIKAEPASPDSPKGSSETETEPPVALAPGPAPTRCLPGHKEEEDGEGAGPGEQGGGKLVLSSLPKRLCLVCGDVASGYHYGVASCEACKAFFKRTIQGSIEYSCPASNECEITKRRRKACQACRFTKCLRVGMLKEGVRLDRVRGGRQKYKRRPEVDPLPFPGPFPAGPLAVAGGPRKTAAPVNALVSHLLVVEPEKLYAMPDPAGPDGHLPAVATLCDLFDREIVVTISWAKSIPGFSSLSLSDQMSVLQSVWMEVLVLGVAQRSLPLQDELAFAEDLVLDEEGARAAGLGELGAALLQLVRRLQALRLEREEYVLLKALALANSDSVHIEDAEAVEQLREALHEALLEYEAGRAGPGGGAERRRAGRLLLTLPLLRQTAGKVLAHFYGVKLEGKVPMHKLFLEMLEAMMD

As to `COC(Cc1ccccc1)OC`, the molecule was classed as inactive in experiment [1], in [2], in experiment [3], in experiment [4], in experiment [5] and in [6]. The result in [7] and in [8] was inactive.
In the case of `CCOC(=O)[C@H](O)[C@@H](O)C(=O)OCC`, the molecule was called inactive in experiment [1], in experiment [2], in experiment [3], in [4], in [5] and in experiment [6]. For the same molecule, the call in [7] and in experiment [8] was inactive.
As a reminder, the AC50 is the midpoint of the concentration-response curve, whichever way the signal moves. Regarding `C=C[Si](OCCOC)(OCCOC)OCCOC`, the molecule was classed as inactive in experiment [1], in experiment [2], in experiment [3], in [5], in experiment [6] and in experiment [7]. The molecule was classed as inactive in [8] and in experiment [9]. For the same molecule, the AC50 in [4] was 5.92 µM (active).
Take `CCCCCCCOC(=O)c1ccc(O)cc1`: the molecule was classed as inactive in experiment [1], in experiment [2], in [3], in experiment [4], in [5] and in experiment [9]. Moreover, the AC50 in experiment [6] is 8.4 µM (active).
As for `CCOC(=O)CC(=O)c1ccccc1`, the molecule was called inactive in experiment [1], in experiment [2], in experiment [3], in experiment [4], in experiment [5] and in [7]. Further, the outcome in experiment [8] and in experiment [9] was inactive.
For `CC/C=C\CCOC(=O)c1ccccc1O`, the molecule was called inactive in experiment [1], in [2], in experiment [3], in experiment [4], in [5] and in experiment [6]. Further, the result in [10], in experiment [7] and in experiment [8] was inactive.
As for `COC(=O)C=Cc1ccccc1`, the molecule was classed as inactive in experiment [1], in [2], in experiment [3], in [4], in experiment [5] and in experiment [6]. In addition, the call in experiment [7] and in [9] was inactive.
On to `CC(Cl)COP(=O)(OCC(C)Cl)OCC(C)Cl` (stereo not given), for which the molecule was classed as inactive in [1], in experiment [2], in [3], in [5], in [6] and in experiment [10]. For the same molecule, the call in [7], in experiment [8] and in [9] was inactive. Further, the AC50 in experiment [4] was 3.75 µM (active).
`COc1cc(O)c(C(=O)c2ccccc2)cc1S(=O)(=O)O`: the molecule was classed as inactive in experiment [1], in experiment [2], in experiment [3], in experiment [4], in experiment [5] and in [6]. Further, the molecule was called inactive in experiment [7], in experiment [8] and in [9].
On to `CCCCCCCCCCCCCc1ccccc1`, for which the molecule was classed as inactive in experiment [1], in [2] and in experiment [3].
`C=C(C)C(=O)OCC(O)COc1ccc(C(C)(C)c2ccc(OCC(O)COC(=O)C(=C)C)cc2)cc1` (stereo not given): the outcome in experiment [1], in experiment [2], in [3], in [5], in experiment [8] and in experiment [9] was inactive. Further, the AC50 in experiment [4] was 9.75 µM (active).
Take `CC1CC(=O)CC(C)(C)C1` (stereo not given): the outcome in experiment [1], in [2], in [3] and in experiment [4] was inactive.
Turning to `Clc1cc(Cl)c(Cl)c(Cl)c1Cl`, the molecule was classed as inactive in experiment [1], in experiment [2], in experiment [5], in experiment [7] and in [8]. The AC50 in [3] was 100 µM (active); in [4], 56.2 µM (active); in [6] it was 27 µM (active).
As for `C=C(C)C(=O)OCCCCCCCCCCCC`, the molecule was called inactive in experiment [1], in [2], in [3], in experiment [4], in experiment [5] and in experiment [10]. The molecule was classed as inactive in [7] and in experiment [8]. The AC50 in experiment [6] was 56.7 µM (active).
Consider `C=Cc1cccc(C)c1`, for which the molecule was classed as inactive in experiment [1], in experiment [2], in [3], in [4], in experiment [5] and in experiment [6]. Besides, the call in experiment [7] and in experiment [8] was inactive.
Turning to `C=CCOC(=O)c1ccc(C(=O)OCC=C)c(C(=O)OCC=C)c1`, the result in experiment [1], in experiment [2], in experiment [3], in experiment [5], in [6] and in experiment [7] was inactive. Moreover, the result in experiment [8] was inactive. In addition, the AC50 in experiment [4] was 41.6 µM (active).
`C=C(C)OC(C)=O`: the result in experiment [1], in experiment [2], in experiment [3], in [4], in [5] and in [6] was inactive. Besides, the result in experiment [10], in experiment [7], in [8] and in experiment [9] was inactive.
On to `CC(C)CCOCc1ccccc1`, for which the result in experiment [1], in experiment [2], in experiment [3], in [4], in [5] and in experiment [6] was inactive. Besides, the molecule was called inactive in experiment [10], in experiment [7] and in [9].
In the case of `C=CC(=O)NC(C)(C)C`, the result in experiment [1], in experiment [2], in experiment [3], in [4], in experiment [5] and in experiment [6] was inactive. For the same molecule, the call in [7] was inactive.
In the case of `CCOc1ccc(NC(N)=O)cc1`, the result in [1], in experiment [2], in [3], in experiment [4], in experiment [5] and in experiment [6] was inactive. Further, the result in experiment [7] was inactive.
On to `CC(C)COC(=O)CC(C(=O)OCC(C)C)S(=O)(=O)O` (stereo not given), for which the result in [1], in experiment [2], in experiment [3], in experiment [4], in experiment [5] and in experiment [7] was inactive. Further, the molecule was called inactive in [8].
Regarding `CCCCCCCCCC[N+](C)(CCCCCCCCCC)CCC[Si](OC)(OC)OC`, the result in experiment [1], in experiment [2], in [3], in experiment [4], in experiment [5] and in experiment [8] was inactive. Also, in experiment [7], the AC50 is 18 µM (active).
Turning to `Cc1c[nH]c(=O)[nH]c1=O`, the molecule was classed as inactive in [1], in experiment [2], in experiment [3] and in [4].
Regarding `CCCC(CC)c1ccccc1` (stereo not given), the call in experiment [1], in [2], in experiment [3], in experiment [4], in [5] and in experiment [7] was inactive. Besides, in [8], the outcome was inactive. The AC50 in experiment [6] is 55.3 µM (active).
With `Cc1cccc(C(C)(C)C)c1O`, the result in [1], in experiment [2], in [3], in experiment [5], in [6] and in experiment [7] was inactive. Besides, in experiment [4], the AC50 is 19.9 µM (active).
Turning to `CC=C(C)C=CC=C(C)C`, the molecule was called inactive in experiment [1], in experiment [2], in experiment [3], in experiment [5], in experiment [6] and in experiment [7]. For the same molecule, the AC50 in [4] is 27.7 µM (active).
`C=CC(=O)OCCCCCCCCCC`: the result in [1], in experiment [2], in experiment [3], in experiment [4], in experiment [5] and in experiment [6] was inactive. For the same molecule, the result in [10], in experiment [7], in [8] and in experiment [9] was inactive.
For `CCCCC1C(=O)N(c2ccccc2)N(c2ccccc2)C1=O`, the outcome in experiment [1], in experiment [2], in [3], in experiment [4], in experiment [5] and in experiment [6] was inactive. The outcome in experiment [7], in [8] and in [9] was inactive.
